# Measurements: publication PMC4336329 (PLoS ONE, 2015)
# Screen size: about 310,000 compounds; about 14,000 (4.5%) showed an effect of 50% or more. The effect is printed as a negative number. For the sample, strong results were picked, then their nearest neighbours and some compounds at random.
# Biological target: human ether-à-go-go-related gene (hERG) potassium channel (human, UniProt Q12809)
# Assay: primary screen, population patch clamp on CHO cells stably expressing hERG; higher = less effect of the substance
# 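Further: peak tail current of the secondary pulse compared with the same well before compound.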
# Chain of human ether-à-go-go-related gene (hERG) potassium channel (Q12809 whole entry, looked up): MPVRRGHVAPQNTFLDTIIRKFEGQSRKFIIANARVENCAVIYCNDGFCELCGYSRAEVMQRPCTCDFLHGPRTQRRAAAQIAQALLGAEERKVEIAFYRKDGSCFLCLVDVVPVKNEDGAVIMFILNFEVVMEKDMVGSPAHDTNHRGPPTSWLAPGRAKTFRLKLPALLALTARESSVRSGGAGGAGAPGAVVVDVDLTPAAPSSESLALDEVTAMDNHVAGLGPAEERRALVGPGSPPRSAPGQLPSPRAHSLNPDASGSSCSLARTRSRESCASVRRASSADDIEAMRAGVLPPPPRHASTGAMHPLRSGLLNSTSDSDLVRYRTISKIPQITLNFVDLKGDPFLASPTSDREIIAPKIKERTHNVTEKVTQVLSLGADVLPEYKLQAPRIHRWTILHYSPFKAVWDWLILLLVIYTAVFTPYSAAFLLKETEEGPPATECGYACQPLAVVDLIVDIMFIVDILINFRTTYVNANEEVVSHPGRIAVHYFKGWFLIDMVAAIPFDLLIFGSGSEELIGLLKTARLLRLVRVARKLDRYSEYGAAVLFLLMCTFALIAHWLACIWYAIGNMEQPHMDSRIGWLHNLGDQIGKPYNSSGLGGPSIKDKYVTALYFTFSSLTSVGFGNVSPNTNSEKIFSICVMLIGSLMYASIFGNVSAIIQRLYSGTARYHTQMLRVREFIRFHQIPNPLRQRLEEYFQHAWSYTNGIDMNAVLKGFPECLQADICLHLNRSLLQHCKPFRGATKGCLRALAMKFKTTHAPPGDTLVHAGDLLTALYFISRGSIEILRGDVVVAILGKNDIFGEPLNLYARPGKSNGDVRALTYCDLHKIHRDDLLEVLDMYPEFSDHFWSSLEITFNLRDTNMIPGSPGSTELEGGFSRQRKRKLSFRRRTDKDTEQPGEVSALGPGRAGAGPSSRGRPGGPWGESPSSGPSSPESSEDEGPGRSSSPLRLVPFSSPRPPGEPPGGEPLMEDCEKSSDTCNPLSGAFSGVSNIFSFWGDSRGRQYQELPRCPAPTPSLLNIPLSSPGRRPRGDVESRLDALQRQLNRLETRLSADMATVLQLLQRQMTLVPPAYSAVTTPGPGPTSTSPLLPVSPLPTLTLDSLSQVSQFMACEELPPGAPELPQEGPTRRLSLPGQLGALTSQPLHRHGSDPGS
row,SMILES,"hERG current change (%, negative = inhibition) at 10uM [%]"
1,CCc1c(C)nc2ncnn2c1N1CCCC(C(=O)NCc2cccs2)C1 (stereo not shown),-19.1
2,COc1ccc(C(CCNCc2ccc(F)cc2)c2ccc(F)cc2)cc1 (stereo not shown),-64.6
3,Cc1cc(S(=O)(=O)Nc2ccc(N(C)C)cc2)c(C)s1,0.71
4,Cc1ccc2nc(Br)c3c(c2c1)OC(CBr)C3 (stereo not shown),-33.6
5,COc1ccc(/C=N/Nc2nc3ccccc3[nH]2)cc1OC,-21.8
6,O=C(COC(=O)c1ccc2ncsc2c1)NCc1cccc(Cl)c1,-11.2
7,CN(CC(=O)Nc1ccc(Cl)c(C(F)(F)F)c1)C(=O)CCN1C(=O)C2CC=CCC2C1=O (stereo not shown),-37.2
8,CCOC(=O)Nc1ccc2c(c1)N(C(=O)N1CCN(C)CC1)c1ccccc1S2.Cl,-46
9,Clc1ccc(OCCOCCOc2cccc3cccnc23)c(Br)c1,0.0859
10,COC(=O)Cn1cc(C(=O)OC)c2ccccc21,-4.51
11,CCCNC(=O)c1cc(Cl)c(NC(=O)C2=C(C)OCCS2)cc1OC,-14.5
12,Fc1ccc(-n2cc(-c3ccccc3)[n+]3c2SCC3)cc1.[Br-],-22.7
13,Cc1cccc(NC(=O)CN2C(=O)N/C(=C\c3ccc(-c4cccc(C(=O)O)c4)o3)C2=O)c1,19.3
14,C=C1C[C@H]2[C@@H]3C=C(C)C4=CC(=O)CC[C@]4(C)[C@H]3CC[C@]2(C)[C@@]1(OC(C)=O)C(C)=O,-21.2
15,COc1ccc2occ(C(=O)c3ccccc3)c2c1,-15.3
16,Cc1ccc(CNC(=O)CCn2nc(-c3ccc(Cl)cc3)ccc2=O)cc1,-35.3
17,O=C(C1CCCN1S(=O)(=O)c1cccc2cccnc12)N1CCc2ccccc21 (stereo not shown),-31.7
18,Cc1cccc(OCCCOc2cccc3cccnc23)c1C,10.4
19,C=CCn1c(SCC(=O)N2CCc3ccccc3C2)nc2ccccc2c1=O,-61.5
20,Cc1ccc2c(c1)C1CN(C)CCC1N2S(=O)(=O)c1cccc(C(F)(F)F)c1 (stereo not shown),-40.1
21,COc1ccc(-c2cc(C(F)(F)F)n3ncc(C(=O)N(C)Cc4ccccc4)c3n2)cc1,-17
22,Cc1ccc(C(=O)N/C(=C\c2cccs2)C(=O)N2CCN(C)CC2)cc1C,-70.6

row,SMILES,"hERG current change (%, negative = inhibition) at 10uM [%]"
1,O=S(=O)(Nc1ccccn1)c1ccc(Br)cc1,-2.97
2,O=c1cc(-c2ccc(O)c(-c3c(O)cc(O)c4c(=O)cc(-c5ccc(O)cc5)oc34)c2)oc2cc(O)cc(O)c12,-7.09
3,Cc1ccc(NS(=O)(=O)c2cc([N+](=O)[O-])ccc2NNC(=S)Nc2cc(C)ccc2C)c(C)c1,-0.00412
4,COc1ccc([N+](=O)[O-])c(OC)c1C(=O)NC(=O)Nc1nc(C)cc(C)n1,18
5,O=C(NCc1ccco1)/C(=C\c1cccs1)NC(=O)c1cccs1,6.26
6,CCOC(=O)C1(CC2CC2)CCN(C(=O)c2ocnc2C)CC1,7.25
7,Cc1nnc(NC(=O)CN2CCN(Cc3c(Cl)cccc3Cl)CC2)s1,9.97
8,C=CCc1cc(C)ccc1OCCOCCN1CCN(C)CC1.O=C(O)C(=O)O,-10.7
9,COc1cc2c(cc1OC)CN(C(=O)c1sc(-c3cnccn3)nc1C)CC2,0.572
10,CCCCC(c1nnnn1C1CCCC1)N1CCN(C2CCCC2)CC1.Cl (stereo not shown),-85.6
11,COc1cc(C(=O)OCCN2CCOCC2)cc(OC)c1OC,-5.95
12,COC(=O)c1ccc(C)c(NC(=O)c2ccc(CN3CCc4ccccc4C3)cc2)c1,6.57
13,Cc1cccc(Cn2c(C(C)O)nc3ccccc32)c1 (stereo not shown),5.37
14,Cc1ccc(S(=O)(=O)c2c(N)n(CCCN(C)C)c3nc4ccccc4nc23)cc1,-59
15,Cc1c(C(=O)OCC(=O)NCc2ccco2)oc2ccccc12,2.46
16,COc1ccccc1Oc1ccccc1[N+](=O)[O-],5.95
17,COc1ccc(CN2CCCC(C(=O)c3sccc3C)C2)cc1O (stereo not shown),-71.9
18,Cc1ccc(NC(=O)C2CCCN(S(=O)(=O)c3c(C)noc3/C=C/N(C)C)C2)cc1F (stereo not shown),-1.44
19,O=C(c1ccc(F)cc1)N1CCC2(CC1)NCCc1[nH]cnc12,4.43
20,COc1cc(NS(=O)(=O)c2ccc(N/C=C(\C#N)c3nc4cc(Cl)ccc4o3)cc2)nc(OC)n1,-7.44
21,CCN(CC(=O)Nc1cccc(F)c1)Cc1nc2ccccc2c(=O)[nH]1,-31.7
22,CN(Cc1ccccc1)S(=O)(=O)c1ccc(N2CCCC2=O)cc1,-12.7

row,SMILES,"hERG current change (%, negative = inhibition) at 10uM [%]"
1,Cc1ccccc1C(=O)N1CCC(C(=O)Nc2ccc3c(c2)OCCO3)CC1,5.7
2,Nc1nonc1C(=Nc1ccc(Br)cc1)NO,8.76
3,O=C(CN1CCN(Cc2cccc(F)c2)CC1)NCc1ccccc1,-10.4
4,CC(=O)N1CCN(C(=O)c2ccc(Cl)c(NC(=O)c3cccs3)c2)CC1,-15.3
5,Cc1ccc(-c2nc(CN3CCCCC3CCN3CCCC3=O)c(C)o2)o1 (stereo not shown),-51.5
6,CCOC(=O)C1(Cc2ccccc2C(F)(F)F)CCN(C(C)CCn2cccn2)CC1 (stereo not shown),-65.6
7,Cn1ncc(Cl)c1C(=O)NNC(=O)Nc1cccc2ccccc12,7.09
8,CCC(=O)c1ccc(N2CCN(C(=O)c3cc([N+](=O)[O-])ccc3F)CC2)c(F)c1,-42.9
9,CCN1CCN(C(=O)/C(=C/c2cccs2)NC(=O)c2ccc(C)c(C)c2)CC1,-75.6
10,CC(C)(C)NC(=O)COc1ccc(CNc2ccc3[nH]c(=O)[nH]c3c2)cc1,-1.87
11,Cc1cccn2c(CN(C)CC3CCCCO3)c(C(=O)N3CCCCC3)nc12 (stereo not shown),20.9
12,CCc1ccccc1NC(=O)CCCN1C(=O)C2CC=CCC2C1=O (stereo not shown),12
13,O=C(CCc1nnc(CCCCc2ccccc2)o1)N1CCN(CCO)CC1,-0.0459
14,Cc1ccc(C(=O)NCCN2CCOCC2)cc1Cl,-17.7
15,COc1ccc(C2=NOC(C(=O)Nc3ccc4c(c3)OCCO4)C2)c(OC)c1 (stereo not shown),3.96
16,COC(=O)COc1ccc(S(=O)(=O)N2CCN(c3ccccc3F)CC2)cc1,-3.27
17,CCOc1ccccc1/C=N/Nc1cc(C)nc2ccc(C)cc12,8.9
18,CCOC(=O)C1(Cc2cccc(F)c2)CCN(Cc2c(C)nn(CC)c2C)CC1,-41.4
19,COCCCNC(=S)N1CCN(c2ccc([N+](=O)[O-])cc2)CC1,-68
20,O=C(c1cccc(-c2ccco2)c1)N1CCCC(N2CCN(c3ccc(F)cc3)CC2)C1 (stereo not shown),-78.5
21,COc1cccc(/C=N/NC(=O)CN2CC(c3ccccc3)CC2=O)c1O (stereo not shown),-9.13
22,CCc1ccc(NC(=O)Cn2c(=O)n(CCC(=O)NC3CCN(Cc4ccccc4)CC3)c(=O)c3ccccc32)cc1,1.83

row,SMILES,"hERG current change (%, negative = inhibition) at 10uM [%]"
1,Cn1c(SCC(=O)N2CCN(Cc3ccccc3)CC2)nnc1-c1ccncc1,-2.39
2,O=C(Nc1ccccn1)C1CCN(C(=O)c2ccc(F)cc2)CC1,3.81
3,Cc1cc(C)c(CN2CCN(Cc3ccc(C)o3)C(CCO)C2)c(-n2cccn2)c1 (stereo not shown),-76.4
4,O=C(Nc1cccnc1)C1(c2ccccc2)CCCC1,4.11
5,COc1ccccc1CNC(=O)Cn1cc([N+](=O)[O-])ccc1=O,15.2
6,COC(=O)C1CN(C(=O)C(C)Oc2ccccc2F)c2ccccc2O1 (stereo not shown),15.6
7,NC(=O)c1cc(S(=O)(=O)Nc2ccccc2)cs1,1.39
8,Cc1nc2c(ccc3nc(NC(=O)c4ccc(S(=O)(=O)N(C)C)cc4)sc32)s1,15.2
9,CC1(C)CC(=O)c2cnc(NC(=O)C3CCCC3)nc2C1,-12.6
10,CC(=O)Nc1ccc(S(=O)(=O)N2c3ccccc3NC(=O)CC2C)c(Cl)c1 (stereo not shown),11.9
11,CC(C)/C=N\NC(=O)CCCCC(=O)N/N=C/C(C)C,6.11
12,CN1CCN(Cc2nc(Cc3cccc(F)c3)no2)CC1c1ccccc1 (stereo not shown),-18.2
13,CC(C(=O)O)N1C(=O)c2cccc3cccc1c23 (stereo not shown),1.97
14,COc1cc(/C=C2/C(=N)N3N=C(CC(=O)N4CCOCC4)SC3=NC2=O)ccc1OC(C)c1ccccc1 (stereo not shown),11.7
15,O=C(c1ccc(Cl)cc1Cl)c1ncc(C(F)(F)F)cc1Cl,-10.1
16,Cc1cc(N2CCN(C(=O)Nc3ccccc3C#N)CC2)c2ccccc2n1,-72.9
17,Cc1cccc2nc(CSc3ccc(Cl)cc3)cn12,-74.3
18,Cl.O=C(CN1CCOCC1)NCc1ccc(F)cc1,21.6
19,O=C(COc1ccc(F)cc1Cl)Nc1cc(S(=O)(=O)N2CCOCC2)ccc1N1CCCCC1,4.24
20,C=CCNC(=O)C1CC2Cn3c(nc4cc5ccccc5cc43)C2N1C (stereo not shown),-16.2
21,O=C(NC1CCS(=O)(=O)C1)/C(=C/c1ccc(Cl)cc1)NC(=O)c1ccccc1 (stereo not shown),-55
22,CCOc1ccc(CNC(=O)C(=O)c2cn(CC(=O)N3CCOCC3)c3ccccc23)cc1OC,17.1
